# Source: PubChem BioAssay AID1159580 (chemical genetic matrix, 2015)
# “And” between values parts separate entries of the source, which are not always exact repeats. Identical values can stand only once. In all, about 5,500 compounds went through this assay and about 2,000 (36%) were called active. About 18% were inconclusive and are not listed. The list shows a part of the results. Values without a mark were called inactive. Cut-off read from the data, not from the text of the source: active = normalized growth mostly below about 0.91 (no sharp cut-off); inconclusive = no clear call, values can overlap the other calls; inactive = mostly above about 0.92.
# Assay: chemical genetic growth profiling, strain panel (AID 1159580);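 note: tested at 20 µM; growth read once vehicle control cultures reached saturation at 30 °C; 1 = growth at the plate median or of vehicle wells; lower values mean less growth of the strain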
# Settings: S. cerevisiae deletion strains, growth OD
structure (smiles),measurement,setting,value
COC(=O)c1c(C)c2c(c(C)c1O)OC(=O)c1c(C)c(Cl)c(O)c(Cl)c1O2,normalized growth,"locus YAL021C, strain ccr4, stronger effect = lower value",0.943
same,normalized growth,"locus YAL026C, strain drs2, stronger effect = lower value",0.951
same,normalized growth,"locus YAL030W, strain snc1, stronger effect = lower value",0.969
same,normalized growth,"locus YBL061C, strain skt5, stronger effect = lower value",0.968
same,normalized growth,"locus YBR009C, strain hhf1, stronger effect = lower value",0.935
same,normalized growth,"locus YBR021W, strain FUR4, stronger effect = lower value",0.962
same,normalized growth,"locus YBR023C, strain chs3, stronger effect = lower value",0.959
same,normalized growth,"locus YBR171W, strain sec66, stronger effect = lower value",0.975
same,normalized growth,"locus YBR229C, strain ROT2, stronger effect = lower value",0.985
same,normalized growth,"locus YBR231C, strain swc5, stronger effect = lower value",0.976
same,normalized growth,"locus YBR279W, strain paf1, stronger effect = lower value",0.944
same,normalized growth,"locus YCL011C, strain gbp2, stronger effect = lower value",0.96
same,normalized growth,"locus YCL016C, strain dcc1, stronger effect = lower value",0.967
same,normalized growth,"locus YCL029C, strain bik1, stronger effect = lower value",1.03
same,normalized growth,"locus YCL069W, strain vba3, stronger effect = lower value",0.944
same,normalized growth,"locus YCR088W, strain abp1, stronger effect = lower value",0.96
same,normalized growth,"locus YDL005C, strain med2, stronger effect = lower value",0.947
same,normalized growth,"locus YDL035C, strain GPR1, stronger effect = lower value",0.894
same,normalized growth,"locus YDL040C, strain nat1, stronger effect = lower value",0.943
same,normalized growth,"locus YDL074C, strain BRE1, stronger effect = lower value",0.926
same,normalized growth,"locus YDL101C, strain DUN1, stronger effect = lower value",0.98
same,normalized growth,"locus YDL134C, strain PPH21, stronger effect = lower value",0.941
same,normalized growth,"locus YDL185W, strain tfp1, stronger effect = lower value",0.995
same,normalized growth,"locus YDL192W, strain arf1, stronger effect = lower value",0.922
same,normalized growth,"locus YDR001C, strain nth1, stronger effect = lower value",0.969
same,normalized growth,"locus YDR069C, strain doa4, stronger effect = lower value",0.967
same,normalized growth,"locus YDR101C, strain arx1, stronger effect = lower value",1
same,normalized growth,"locus YDR137W, strain rgp1, stronger effect = lower value",0.87
same,normalized growth,"locus YDR159W, strain sac3, stronger effect = lower value",0.902
same,normalized growth,"locus YDR162C, strain NBP2, stronger effect = lower value",0.734 (active)
same,normalized growth,"locus YDR195W, strain ref2",1.03
same,normalized growth,"locus YDR297W, strain sur2, stronger effect = lower value",0.944
same,normalized growth,"locus YDR318W, strain mcm21, stronger effect = lower value",0.975
same,normalized growth,"locus YDR334W, strain swr1, stronger effect = lower value",0.939
same,normalized growth,"locus YDR335W, strain msn5, stronger effect = lower value",0.939
same,normalized growth,"locus YDR388W, stronger effect = lower value",0.984
same,normalized growth,"locus YDR392W, strain spt3, stronger effect = lower value",0.617 (active)
same,normalized growth,"locus YDR502C, strain sam2, stronger effect = lower value",0.96
same,normalized growth,"locus YEL003W, strain gim4, stronger effect = lower value",0.969
same,normalized growth,"locus YEL037C, strain rad23, stronger effect = lower value",0.957
same,normalized growth,"locus YEL061C, strain CIN8 (second series), stronger effect = lower value",0.961
same,normalized growth,"locus YEL061C, strain CIN8, stronger effect = lower value",0.986
same,normalized growth,"locus YER015W, strain faa2, stronger effect = lower value",0.977
same,normalized growth,"locus YER016W, strain bim1, stronger effect = lower value",0.96
same,normalized growth,"locus YER110C, stronger effect = lower value",1.03
same,normalized growth,"locus YER111C, strain swi4, stronger effect = lower value",0.979
same,normalized growth,"locus YER155C, strain BEM2 (second series), stronger effect = lower value",0.97
same,normalized growth,"locus YER155C, strain BEM2, stronger effect = lower value",1.01
same,normalized growth,"locus YER167W, strain BCK2, stronger effect = lower value",0.937
same,normalized growth,"locus YFR010W, strain ubp6, stronger effect = lower value",0.952
same,normalized growth,"locus YGL078C, strain dbp3, stronger effect = lower value",0.991
same,normalized growth,"locus YGL086W, strain mad1, stronger effect = lower value",0.962
same,normalized growth,"locus YGL167C, strain pmr1, stronger effect = lower value",0.95
same,normalized growth,"locus YGL173C, strain kem1, stronger effect = lower value",0.966
same,normalized growth,"locus YGL227W, strain vid30, stronger effect = lower value",0.969
same,normalized growth,"locus YGL240W, strain doc1, stronger effect = lower value",0.93
same,normalized growth,"locus YGL248W, strain PDE1, stronger effect = lower value",0.983
same,normalized growth,"locus YGL253W, strain hxk2, stronger effect = lower value",0.952
same,normalized growth,"locus YGR135W, strain pre9, stronger effect = lower value",0.964
same,normalized growth,"locus YGR229C, strain SMI1, stronger effect = lower value",0.462 (active)
same,normalized growth,"locus YGR252W, strain gcn5, stronger effect = lower value",0.927
same,normalized growth,"locus YHR013C, strain ard1, stronger effect = lower value",0.946
same,normalized growth,"locus YHR027C, strain rpn1, stronger effect = lower value",0.957
same,normalized growth,"locus YHR030C, strain SLT2, stronger effect = lower value",0.992 and 0.949
same,normalized growth,"locus YHR079C, strain IRE1 (second series), stronger effect = lower value",1.03
same,normalized growth,"locus YHR079C, strain IRE1, stronger effect = lower value",0.94
same,normalized growth,"locus YHR094C, strain hxt1, stronger effect = lower value",1.03
same,normalized growth,"locus YHR129C, strain ARP1, stronger effect = lower value",0.973
same,normalized growth,"locus YHR142W, strain chs7, stronger effect = lower value",0.849 (active)
same,normalized growth,"locus YHR200W, strain rpn10, stronger effect = lower value",0.993
same,normalized growth,"locus YIL066C, strain RNR3, stronger effect = lower value",0.892
same,normalized growth,"locus YIL073C, strain SPO22, stronger effect = lower value",0.976
same,normalized growth,"locus YIL125W, strain kgd1, stronger effect = lower value",1.01
same,normalized growth,"locus YIR030C, strain dcg1, stronger effect = lower value",1.02
same,normalized growth,"locus YJL092W, strain hpr5, stronger effect = lower value",0.979
same,normalized growth,"locus YJL095W, strain BCK1 (second series), stronger effect = lower value",0.955
same,normalized growth,"locus YJL095W, strain BCK1, stronger effect = lower value",0.84 and 0.969
same,normalized growth,"locus YJL115W, strain asf1, stronger effect = lower value",0.956
same,normalized growth,"locus YJL129C, strain trk1, stronger effect = lower value",0.9
same,normalized growth,"locus YJL134W, strain LCB3, stronger effect = lower value",1
same,normalized growth,"locus YJL154C, strain vps35, stronger effect = lower value",0.967
same,normalized growth,"locus YJL164C, strain tpk1, stronger effect = lower value",0.926
same,normalized growth,"locus YJL166W, strain qcr8, stronger effect = lower value",0.94
same,normalized growth,"locus YJL168C, strain set2, stronger effect = lower value",0.997
same,normalized growth,"locus YJL187C, strain SWE1 (second series), stronger effect = lower value",0.966
same,normalized growth,"locus YJR043C, strain POL32, stronger effect = lower value",0.853 (active)
same,normalized growth,"locus YJR066W, strain TOR1, stronger effect = lower value",0.878
same,normalized growth,"locus YKL009W, strain mrt4, stronger effect = lower value",1.01
same,normalized growth,"locus YKL068W, stronger effect = lower value",1
same,normalized growth,"locus YKL085W, strain MDH1 (second series), stronger effect = lower value",1.01
same,normalized growth,"locus YKL085W, strain MDH1, stronger effect = lower value",1.01
same,normalized growth,"locus YKL160W, strain elf1, stronger effect = lower value",0.956
same,normalized growth,"locus YKL190W, strain CNB1, stronger effect = lower value",0.957
same,normalized growth,"locus YKR001C, strain vps1, stronger effect = lower value",0.937
same,normalized growth,"locus YKR026C, strain gcn3, stronger effect = lower value",0.97
same,normalized growth,"locus YKR091W, strain srl3, stronger effect = lower value",0.967
same,normalized growth,"locus YLL001W, strain dnm1, stronger effect = lower value",0.959
same,normalized growth,"locus YLL026W, stronger effect = lower value",0.975
same,normalized growth,"locus YLL041C, strain sdh2, stronger effect = lower value",0.964
same,normalized growth,"locus YLR027C, strain aat2, stronger effect = lower value",0.984
same,normalized growth,"locus YLR039C, strain RIC1, stronger effect = lower value",0.928
same,normalized growth,"locus YLR058C, strain SHM2, stronger effect = lower value",0.985
same,normalized growth,"locus YLR102C, strain apc9, stronger effect = lower value",1.01
same,normalized growth,"locus YLR113W, strain HOG1, stronger effect = lower value",1.04
same,normalized growth,"locus YLR221C, strain rsa3, stronger effect = lower value",0.958
same,normalized growth,"locus YLR258W, strain gsy2, stronger effect = lower value",0.937
same,normalized growth,"locus YLR262C, strain YPT6 (second series), stronger effect = lower value",0.855 (active)
same,normalized growth,"locus YLR262C, strain YPT6, stronger effect = lower value",0.865
same,normalized growth,"locus YLR268W, strain sec22, stronger effect = lower value",1
same,normalized growth,"locus YLR320W, strain mms22, stronger effect = lower value",0.932
same,normalized growth,"locus YLR330W, strain CHS5, stronger effect = lower value",0.987
same,normalized growth,"locus YLR342W, strain FKS1 (second series), stronger effect = lower value",0.751 (active)
same,normalized growth,"locus YLR342W, strain FKS1, stronger effect = lower value",0.971
same,normalized growth,"locus YLR357W, strain rsc2, stronger effect = lower value",0.922
same,normalized growth,"locus YLR370C, strain arc18, stronger effect = lower value",0.958
same,normalized growth,"locus YLR371W, strain rom2, stronger effect = lower value",1.03
same,normalized growth,"locus YLR384C, strain iki3, stronger effect = lower value",0.983
same,normalized growth,"locus YLR418C, strain cdc73, stronger effect = lower value",0.83 (active)
same,normalized growth,"locus YML016C, strain PPZ1, stronger effect = lower value",1.01
same,normalized growth,"locus YML032C, strain rad52, stronger effect = lower value",0.959
same,normalized growth,"locus YML120C, strain ndi1, stronger effect = lower value",0.957
same,normalized growth,"locus YML124C, strain tub3, stronger effect = lower value",1.02
same,normalized growth,"locus YMR058W, strain fet3, stronger effect = lower value",0.95
same,normalized growth,"locus YMR078C, strain ctf18, stronger effect = lower value",1.01
same,normalized growth,"locus YMR125W, strain sto1, stronger effect = lower value",0.986
same,normalized growth,"locus YMR129W, stronger effect = lower value",0.974
same,normalized growth,"locus YMR205C, strain PFK2, stronger effect = lower value",0.879
same,normalized growth,"locus YMR223W, strain ubp8, stronger effect = lower value",0.949
same,normalized growth,"locus YMR231W, strain pep5, stronger effect = lower value",0.954
same,normalized growth,"locus YMR307W, strain GAS1, stronger effect = lower value",0.545 (active)
same,normalized growth,"locus YNL067W, strain RPL9B, stronger effect = lower value",0.996
same,normalized growth,"locus YNL071W, strain lat1, stronger effect = lower value",0.932
same,normalized growth,"locus YNL183C, strain NPR1, stronger effect = lower value",0.931
same,normalized growth,"locus YNL209W, strain ssb2, stronger effect = lower value",0.991
same,normalized growth,"locus YNL233W, strain BNI4, stronger effect = lower value",0.916
same,normalized growth,"locus YNL248C, strain rpa49, stronger effect = lower value",0.954
same,normalized growth,"locus YNL250W, strain rad50, stronger effect = lower value",1.02
same,normalized growth,"locus YNL271C, strain bni1, stronger effect = lower value",1
same,normalized growth,"locus YNL298W, strain CLA4, stronger effect = lower value",1.01
same,normalized growth,"locus YNL307C, strain MCK1, stronger effect = lower value",0.978
same,normalized growth,"locus YNL322C, strain KRE1 (second series), stronger effect = lower value",0.976
same,normalized growth,"locus YNR049C, strain mso1, stronger effect = lower value",0.955
same,normalized growth,"locus YNR052C, strain pop2, stronger effect = lower value",0.967
same,normalized growth,"locus YOL012C, strain htz1",1.87
same,normalized growth,"locus YOL147C, strain pex11, stronger effect = lower value",1
same,normalized growth,"locus YOR001W, strain rrp6, stronger effect = lower value",0.945
same,normalized growth,"locus YOR061W, strain CKA2, stronger effect = lower value",0.99
same,normalized growth,"locus YOR069W, strain VPS5, stronger effect = lower value",1.01
same,normalized growth,"locus YOR070C, strain gyp1, stronger effect = lower value",0.98
same,normalized growth,"locus YOR080W, strain dia2, stronger effect = lower value",0.965
same,normalized growth,"locus YOR083W, strain WHI5, stronger effect = lower value",0.932
same,normalized growth,"locus YOR106W, strain vam3, stronger effect = lower value",0.877
same,normalized growth,"locus YOR136W, strain idh2, stronger effect = lower value",0.997
same,normalized growth,"locus YOR144C, strain elg1, stronger effect = lower value",1.02
same,normalized growth,"locus YOR184W, strain ser1, stronger effect = lower value",0.874
same,normalized growth,"locus YOR231W, strain MKK1, stronger effect = lower value",0.972
same,normalized growth,"locus YOR265W, strain rbl2, stronger effect = lower value",0.962
same,normalized growth,"locus YOR270C, strain vph1, stronger effect = lower value",0.715 (active)
same,normalized growth,"locus YOR290C, strain snf2, stronger effect = lower value",0.92
same,normalized growth,"locus YOR316C, strain cot1, stronger effect = lower value",1
same,normalized growth,"locus YPL051W, strain arl3, stronger effect = lower value",0.925
same,normalized growth,"locus YPL078C, strain atp4, stronger effect = lower value",0.964
same,normalized growth,"locus YPL106C, strain sse1, stronger effect = lower value",0.903
same,normalized growth,"locus YPL240C, strain hsp82, stronger effect = lower value",0.96
same,normalized growth,"locus YPL256C, strain CLN2, stronger effect = lower value",0.954
same,normalized growth,"locus YPR119W, strain clb2, stronger effect = lower value",1
same,normalized growth,"locus YPR141C, strain kar3, stronger effect = lower value",0.995
same,normalized growth,"locus YPR163C, strain tif3, stronger effect = lower value",1.02
same,normalized growth,"locus YPR167C, strain met16, stronger effect = lower value",0.982
same,normalized growth,"strain wtn01, stronger effect = lower value",1
